Reference: the supplement of paper PMC6555819

Columns and labels:
Assay in all cases: PBM binding z-score (relative to random genomic background probes); higher = stronger binding; sequences stand for … in GC…GCGATTGACAGCGTAGAATGAAGG
[1] = tested on: FXR:RXRa (NR concentration 270 nM, RXRa partner concentration 90 nM)
How it was run: (§1)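 Ligand-free nuclear receptor dimers were bound for 1 h to custom Agilent 4×180K protein-binding microarrays. Detection used antibodies against each partner (one per run). Binding z-scores rest on regression-normalized fluorescence, with random background probes as the reference.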

[2] = tested on: LXRa:RXRa (NR concentration 270 nM, RXRa partner concentration 90 nM)
How it was run: as §1

[3] = tested on: LXRa homodimer (NR concentration 270 nM)
How it was run: as §1

[4] = tested on: LXRb:RXRa (NR concentration 270 nM, RXRa partner concentration 90 nM)
How it was run: as §1

[5] = tested on: LXRb homodimer (NR concentration 270 nM)
How it was run: as §1

[6] = tested on: PPARa:RXRa (NR concentration 270 nM, RXRa partner concentration 90 nM)
How it was run: as §1

[7] = tested on: PPARg:RXRa (NR concentration 180 nM, RXRa partner concentration 90 nM)
How it was run: as §1

[8] = tested on: PPARg:RXRa 270nM:90nM, anti-RXR (NR concentration 270 nM, RXRa partner concentration 90 nM)
How it was run: as §1

[9] = tested on: PPARg:RXRa 30nM:10nM, anti-RXR (NR concentration 30 nM, RXRa partner concentration 10 nM)
How it was run: as §1

[10] = tested on: PPARg:RXRa 90nM:30nM, anti-RXR (NR concentration 90 nM, RXRa partner concentration 30 nM)
How it was run: as §1

[11] = tested on: PPARg:RXRa DBDmut IVT, anti-RXR (DBD mutation: RXRa K156A/R161A, NR concentration 270 nM, RXRa partner concentration 90 nM)
How it was run: as §1

[12] = tested on: PPARg:RXRa IVT, anti-PPARg (NR concentration 270 nM, RXRa partner concentration 90 nM)
How it was run: as §1

[13] = tested on: PPARg DBDmut:RXRa IVT, anti-PPARg (DBD mutation: PPARg1 K132A/R137A, NR concentration 270 nM, RXRa partner concentration 90 nM)
How it was run: as §1

[14] = tested on: PPARg DBDmut IVT, anti-PPARg (DBD mutation: PPARg1 K132A/R137A, NR concentration 270 nM)
How it was run: as §1

[15] = tested on: PPARg homodimer (NR concentration 180 nM)
How it was run: as §1

[16] = tested on: PXR:RXRa (NR concentration 270 nM, RXRa partner concentration 90 nM)
How it was run: as §1

[17] = tested on: PXR homodimer (NR concentration 270 nM)
How it was run: as §1

[18] = tested on: RARa:RXR (NR concentration 270 nM, RXRa partner concentration 90 nM)
How it was run: as §1

[19] = tested on: RARa homodimer (NR concentration 270 nM)
How it was run: as §1

[20] = tested on: RARb:RXRa (NR concentration 270 nM, RXRa partner concentration 90 nM)
How it was run: as §1

Sequence | PBM binding z-score [1] | PBM binding z-score [2] | PBM binding z-score [3] | PBM binding z-score [4] | PBM binding z-score [5] | PBM binding z-score [6] | PBM binding z-score [7] | PBM binding z-score [8] | PBM binding z-score [9] | PBM binding z-score [10] | PBM binding z-score [11] | PBM binding z-score [12] | PBM binding z-score [13] | PBM binding z-score [14] | PBM binding z-score [15] | PBM binding z-score [16] | PBM binding z-score [17] | PBM binding z-score [18] | PBM binding z-score [19] | PBM binding z-score [20]
ATATGTAGGTTACATCCGGGTCATTTAGGCTATG | 2 | 4.62 | 1.8 | 3.3 | 0.865 | 4.68 | 6.01 | 5.23 | 2.64 | 4.38 | 7.42 | 7.5 | 4.18 | 3.77 | 3.45 | 3.45 | 1.06 | 3.55 | 0.824 | 2.16
ACTTACGGGTCAACGATGTTATAGCACGCGTATA | 6.28 | 4.04 | 0.405 | 3.64 | 0.787 | 5.53 | 4.83 | 5.13 | 2.07 | 3.75 | 3.44 | 3.78 | 1.72 | 1.54 | 2.59 | 3.49 | 0.444 | 4.41 | 0.951 | 4.09
ATATGTAGGTTATCGGGTCATCCAGTTTGCGCAT | 3.4 | 3.29 | 1.73 | 3.26 | 1.22 | 5.15 | 7.35 | 6.27 | 3.9 | 5.79 | 7.5 | 7.73 | 3.61 | 3.11 | 3.09 | 3.98 | 5.45 | 4.35 | 1.79 | 2.96
CCTAGAAGGCCAATCTGGGTCACTCAAGGCTTGA | 1.99 | 3.1 | -0.29 | 2.04 | -0.793 | 3.72 | 2.93 | 2.57 | 0.176 | 1.97 | 3.74 | 4.78 | -0.238 | -1.07 | 1.21 | 1.86 | -0.344 | 2.12 | 0.185 | 2.4
ACTATTAGTTGACTTAAGGCAACCGATACGACGC | 0.413 | 0.299 | 0.175 | 0.537 | 1.03 | 0.139 | 0.967 | 0.607 | 0.511 | 0.394 | 0.219 | 0.392 | 0.915 | 1.11 | 0.0202 | 0.21 | -0.0343 | 1.43 | 0.466 | 0.296
TCATATAGGTAATACAGGTTAAAGTCGGCATCTA | 1.72 | 2.72 | 2.2 | 1.82 | 0.603 | 2.28 | 1.93 | 2.74 | 4.37 | 3.53 | 4.34 | 3.27 | 1.19 | 1.83 | 1.52 | 1.32 | 0.749 | 1.97 | 1.97 | 0.992
